PubChem BioAssay AID488849 (National Center for Advancing Translational Sciences (NCATS), 2010)
“And” between values parts separate entries of the source, which are not always exact repeats. Identical values can stand only once. Records with an inconclusive call do not appear. The source made the active and inactive calls. Calls follow the shape of the dose curve; as a rule, active = well fitted activation curve with a large enough effect; inconclusive = small, poorly fitted or top-dose-only effect; inactive = flat fitted curve, though single readings scatter.

target: Lysosomal acid glucosylceramidase (Homo sapiens) (UniProt P04062); test: qHTS Assay for Inhibitors and Activators of N370S glucocerebrosidase as a Potential Chaperone Treatment of Gaucher Disease: Activity in Non-Mutant Spleen Confirmation for Probe SAR; details: human spleen homogenate, 4-MU-beta-glucoside fluorescence; series mostly up to 57.5 µM; activity change, negative = inhibition: at the top concentration
Sequence (P04062 whole entry, looked up): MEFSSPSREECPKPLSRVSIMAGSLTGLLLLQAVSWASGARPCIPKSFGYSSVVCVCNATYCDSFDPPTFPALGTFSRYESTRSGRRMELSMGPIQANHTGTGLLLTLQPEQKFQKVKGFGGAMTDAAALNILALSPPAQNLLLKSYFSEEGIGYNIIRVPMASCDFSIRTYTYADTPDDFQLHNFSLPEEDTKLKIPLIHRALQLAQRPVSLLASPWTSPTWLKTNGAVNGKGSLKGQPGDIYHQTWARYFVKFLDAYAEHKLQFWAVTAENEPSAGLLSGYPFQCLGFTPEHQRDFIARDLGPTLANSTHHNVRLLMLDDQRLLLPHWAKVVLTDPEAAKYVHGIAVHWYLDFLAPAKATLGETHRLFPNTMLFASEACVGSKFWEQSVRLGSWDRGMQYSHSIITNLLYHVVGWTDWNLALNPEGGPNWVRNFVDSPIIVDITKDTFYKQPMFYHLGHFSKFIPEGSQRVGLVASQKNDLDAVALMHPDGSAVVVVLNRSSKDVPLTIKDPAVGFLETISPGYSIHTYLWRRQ
Excerpt: NIH Chemical Genomics Center [NCGC] NIH Molecular Libraries Probe Production Centers Network [MLPCN] MLPCN Grant: MH086442-01 Assay Submitter (PI): Wei Zheng Glucocerebrosidase (GC) catalyzes the hydrolysis of beta-glucocerebroside to glucose and ceramide in lysosomes. Mutations in the glucocerebrosidase gene result in Gaucher disease, an autosomal recessive lysosomal storage disorder. Many of the mutations encountered in patients with Gaucher disease are missense alterations that may cause misfolding, decreased stability and/or mistrafficking of this lysosomal protein. […] These inhibitors include iminosugar analogs and three non-iminosugar inhibitors identified from a previous HTS of 62,000 compounds with the wild type recombinant enzyme. However, the enhancement of enzyme activity by the chaperone action of an enzyme inhibitor must be balanced against the direct inhibition of the enzyme. An enzyme activator could also function as a chaperone by binding to the enzyme and helping to correct its misfolding and mistrafficking. While activators for GC have not yet been identified, they may have better therapeutic potential than inhibitors. Therefore the discovery and development of chemical activators may provide a new strategy for the chaperone therapy. We have optimized a new assay using N370S mutant GC derived from the spleen of a Gaucher patient. […] In addition, the MLPCN compound library has expanded, which increases the chance of finding new and better probes. This confirmation assay tests for compound activity in spleen homogenate containing wildtype enzyme.
NCGC Assay Protocol Summary: This is a fluorogenic enzyme assay with 4-methylumbelliferyl-beta-D-glucopyranoside as the substrate and wildtype glucocerebrosidase from human spleen homogenate as the enzyme preparation. Upon the hydrolysis of this fluorogenic substrate, the resulting product, […] which can be detected by a standard fluorescence plate reader. Data were normalized to the controls for basal activity (without enzyme) and 100% activity (with enzyme). The AC50 values were determined from concentration-response data modeled with the standard Hill equation. Assay buffer: 50 mM citric acid (titrated with potassium phosphate to pH 5.0), 100 mM potassium chloride, 10 mM sodium chloride, 1 mM magnesium chloride, 0.01% Tween-20. 1536-well assay protocol: (1) Add 2 ul/well of spleen homogenate (27 ug final) (2) Add 23 nL compounds in DMSO solution. The final titration was 0.5 nM to 58 uM. (3) Add 2 ul of substrate (1 mM final) (4) Incubate at 37C for 40 min. (5) Add 2 ul stop solution (1M NaOH and 1M Glycine mixture, pH 10) (6) Detect the assay plate in a ViewLux plate reader (PerkinElmer) with Ex=365 nm and Em=440nm. Keywords: Glucocerebrosidase, beta-glucosidase, Gaucher Disease, pharmacological chaperone, chaperone therapy, high throughput screening, glucocerebrosidase inhibitor, MLSMR, MLSCN, NIH Roadmap, qHTS and NCGC

| Structure (SMILES) | Potency | activity change, negative = inhibition |
| --- | --- | --- |
| C#Cc1ccc(NC(=O)c2cnn3c(C)cc(C)nc23)cc1 | 0.41 µM (active) | – |
| Cc1cccc(NC(=O)c2cnn3c(C)cc(C)nc23)c1 | 8.19 µM (active) | – |
| CCc1ccc(NC(=O)c2cnn3c(C)cc(C)nc23)cc1 | 2.91 µM (active) | – |
| Cc1ccc(NC(=O)c2cnn3c(C)cc(C)nc23)c(C)c1 | 8.19 µM (active) | – |
| Cc1ccc(NC(=O)c2cnn3c(C)cc(C)nc23)cc1 | 3.26 µM (active) | – |
| Cc1cc(C)n2ncc(C(=O)NC(C)C)c2n1 | – | 22.5% (inactive) |
| Cc1cc(C)n2ncc(C(=O)Nc3ccc(C)c(C)c3)c2n1 | 4.11 µM (active) | – |
| Cc1cc(C)n2ncc(C(=O)Nc3cccc(C#N)c3)c2n1 | – | 3.71% [at 19 µM] (inactive) |
| Cc1cc(C)n2ncc(C(=O)Nc3ccc(C(F)(F)F)cc3)c2n1 | 1.46 µM (active) | – |
| Cc1cc(C)n2ncc(C(=O)Nc3ccc(S(C)(=O)=O)cc3)c2n1 | – | -0.537% (inactive) |
| COc1ccc(NC(=O)c2cnn3c(C)cc(C)nc23)cc1 | 20.6 µM (active) | – |
| O=C(Nc1ccccc1Sc1ccccc1)c1cnn2c1NC(=C1CC1)C=C2C(F)F | 4.61 µM (active) | – |
| Cc1cc(C)n2ncc(C(=O)Nc3ccc4c(c3)OCO4)c2n1 | 13 µM (active) | – |
| CNC(=O)c1cnn2c(C)cc(C)nc12 | – | 1.47% (inactive) |
| Cc1cc(C)n2ncc(C(=O)Nc3ccc4c(c3)CCC4)c2n1 | 2.91 µM (active) | – |
| Cc1cc(C)n2ncc(C(=O)Nc3ccc4c(c3)OCCO4)c2n1 | 13 µM (active) | – |
| CC(=O)Nc1ccc(NC(=O)c2cnn3c(C)cc(C)nc23)cc1 | – | 1.44% (inactive) |
| Cc1cc(C)n2ncc(C(=O)Nc3ccc(Br)cc3)c2n1 | 2.06 µM (active) | – |
| Cc1cc(C)n2ncc(C(=O)N3CCCC3)c2n1 | – | 2.17% (inactive) |
| COc1ccc(NC(=O)c2cnn3c(C)cc(C)nc23)cc1OC | – | 25.1% (inactive) |
| CC(=O)Nc1ccccc1NC(=O)c1cnn2c(C)cc(C)nc12 | – | 1.4% (inactive) |
| Cc1cc(C)n2ncc(C(=O)NC3CCC(C(C)(C)C)CC3)c2n1 (stereo not drawn) | 11.6 µM (active) and 2.06 µM (active) | – |
| Cc1cc(C)n2ncc(C(=O)Nc3ccncc3)c2n1 | – | -0.601% (inactive) |
